Test [1] is described as follows: qHTS assay to identify small molecule antagonists of the glucocorticoid receptor (GR) signaling pathway - cell viability counter screen (AID 720693). Also: nearly all actives have a fitted effect of over 55% in size. In general terms: qHTS replaces the single test concentration by a dilution series.
Test [2] can be described thus: qHTS assay to identify small molecule antagonists of the androgen receptor (AR) signaling pathway - cell viability counter screen (AID 743033; also: nearly all actives have a fitted effect of over 45% in size; also: potency is read from the fitted curve at half-maximal effect).
Test [3] in a line: qHTS assay to identify small molecule antagonists of the androgen receptor (AR) signaling pathway using the MDA cell line - cell viability counter screen (AID 743041; also: nearly all actives have a fitted effect of over 45% in size; also: potency is read from the fitted curve at half-maximal effect). In a few lines:
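Cells were plated at 3,000 per well and left 5 h. Compounds in DMSO were then pinned in, followed by R1881. After 16 h at 37C, CellTiter-Fluor fluorescence gave viability.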

The nature of test [4]: qHTS assay for identifying genotoxic compounds that show differential cytotoxicity against isogenic chicken DT40 cell lines with known DNA damage response pathways - wild type cell line (AID 743012). Also: nearly all actives have a fitted effect of over 60% in size. Also: potency is read from the fitted curve at half-maximal effect. In a few lines:
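Wild type DT40, 300 cells/well, ~0.5 h settle at 37 C/5% CO2; compounds in DMSO added by pintool; 40 h at 37 C/5% CO2; CellTiter-Glo, 30 min RT; luminescence.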

Test [5] is described as follows: qHTS assay for identifying genotoxic compounds that show differential cytotoxicity against isogenic chicken DT40 cell lines with known DNA damage response pathways - Rad54/Ku70 mutant cell line (AID 743015). Also: nearly all actives have a fitted effect of over 60% in size. Also: potency is read from the fitted curve at half-maximal effect.
For test [6], the target named is Androgen receptor (Homo sapiens) (UniProt P10275). Briefly: qHTS assay to identify small molecule agonists of the androgen receptor (AR) signaling pathway (AID 743036; active = well fitted activation curve with a large enough effect in the signal ratio in the repeat runs, with a control signal flat, not every such curve was filed as active; the % refers to the signal ratio). In a few lines:
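Following a 4 h settling period, AR-UAS-bla HEK293 cells were dosed with compounds for 16 h at 37C. A 2 h room-temperature incubation with LiveBLAzer B/G FRET substrate preceded the fluorescence measurement.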

Test [7] shares this target. Briefly: qHTS assay to identify small molecule agonists of the androgen receptor (AR) signaling pathway using the MDA cell line (AID 743040; also: nearly all actives have a fitted effect of over 20% in size). In a few lines: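 Cells plated, 5 h at 37C/0% CO2; compound or DMSO pinned; 16 h at 37C; ONE-Glo added; luminescence measured after 30 min at room temperature. Reporter line: MDA-kb2 with MMTV-luciferase responsive to AR and GR.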

Test [8] has the same target. In words: qHTS assay to identify small molecule antagonists of the androgen receptor (AR) signaling pathway using the MDA cell line (AID 743042; also: nearly all actives have a fitted effect of over 55% in size; also: potency is read from the fitted curve at half-maximal effect). In a few lines:
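Antagonist mode: compounds plus R1881 agonist added to MDA-kb2 AR-luc cells, incubated 16 h at 37C. Luciferase reporter luminescence quantified, with multiplexed CellTiter-Fluor readout for cell viability.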

A short description of test [9]: qHTS assay for identifying genotoxic compounds that show differential cytotoxicity against isogenic chicken DT40 cell lines with known DNA damage response pathways - Rev3 mutant cell line (AID 743014). Also: nearly all actives have a fitted effect of over 55% in size. Also: potency is read from the fitted curve at half-maximal effect.
The target in test [10] is Androgen receptor (Homo sapiens) (UniProt P10275). Briefly: qHTS assay to identify small molecule antagonists of the androgen receptor (AR) signaling pathway (AID 743035; active = well fitted inhibition curve with a large enough effect in the signal ratio in the repeat runs, not every such curve was filed as active; the % refers to the signal ratio; also: potency is read from the fitted curve at half-maximal effect). Put shortly:
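Fluorescence from a beta-lactamase FRET substrate (LiveBLAzer B/G, 2 h, room temperature) measured inhibition of R1881-stimulated signaling in GeneBLAzer AR-UAS-bla HEK293 cells exposed to compound for 16 h at 37C.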

Results filed as inconclusive are left out. Active and inactive are the calls of the source. Unless noted, calls follow the shape of the dose curve; as a rule, active = well fitted curve in the direction sought with a large enough effect in the repeat runs; inconclusive = weak or mixed curves; inactive = no such curve, though single readings can be large; an effect the other way counts as inactive or inconclusive.

Chain of Androgen receptor (Homo sapiens) (P10275 whole entry, looked up): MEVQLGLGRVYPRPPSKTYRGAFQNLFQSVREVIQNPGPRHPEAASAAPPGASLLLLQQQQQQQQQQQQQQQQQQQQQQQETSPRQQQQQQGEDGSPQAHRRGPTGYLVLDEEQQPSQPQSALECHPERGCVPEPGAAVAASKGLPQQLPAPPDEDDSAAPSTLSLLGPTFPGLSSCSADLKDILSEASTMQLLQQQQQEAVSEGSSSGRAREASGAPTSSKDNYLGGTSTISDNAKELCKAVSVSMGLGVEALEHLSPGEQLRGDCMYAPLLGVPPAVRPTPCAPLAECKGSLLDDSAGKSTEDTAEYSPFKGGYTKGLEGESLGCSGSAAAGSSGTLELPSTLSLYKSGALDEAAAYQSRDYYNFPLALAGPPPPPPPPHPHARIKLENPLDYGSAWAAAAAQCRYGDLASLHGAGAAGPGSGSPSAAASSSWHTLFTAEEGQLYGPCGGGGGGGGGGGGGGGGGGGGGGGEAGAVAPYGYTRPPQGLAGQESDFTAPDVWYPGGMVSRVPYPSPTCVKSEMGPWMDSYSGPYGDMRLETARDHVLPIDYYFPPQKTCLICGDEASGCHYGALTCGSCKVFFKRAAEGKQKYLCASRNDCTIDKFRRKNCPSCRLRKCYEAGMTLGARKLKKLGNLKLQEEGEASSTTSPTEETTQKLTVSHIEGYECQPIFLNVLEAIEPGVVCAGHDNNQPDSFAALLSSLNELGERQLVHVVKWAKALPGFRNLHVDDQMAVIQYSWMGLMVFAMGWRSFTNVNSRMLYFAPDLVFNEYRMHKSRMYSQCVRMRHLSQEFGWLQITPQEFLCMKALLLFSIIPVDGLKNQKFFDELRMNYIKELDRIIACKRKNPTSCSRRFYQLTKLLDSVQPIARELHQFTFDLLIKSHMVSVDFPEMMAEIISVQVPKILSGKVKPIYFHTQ

Take `CC(C)C=O`: the Potency result in [1], in [2] and in test [3] was “inactive” in each case.
In the case of `COC(=O)C1=C(C)NC(C)=C(C(=O)O[C@@H]2CCCN(Cc3ccccc3)C2)[C@@H]1c1cccc([N+](=O)[O-])c1`, the Potency in test [4] and in test [5] was 13.3 µM (active) each time.
`CCCCCCCCC(CCCCCC)C(=O)O` (centres undefined): the Potency result in test [4], in test [5], in test [2] and in [3] was “inactive” each time.
For the molecule `CCCCC(CC)CN` (centres undefined), the Potency in test [4] is 55.5 µM (active); in test [5] it was 55.5 µM (active); in test [2], 44.5 µM (active). Further, the molecule was called inactive in test [6] and in [7]. The Potency entry in [3] and in test [8] was “inactive” throughout.
`CCCCN1CCCC1C(=O)Nc1c(C)cc(C)cc1C` (centres undefined): the values for the Potency in [4] and in test [5] were 16.8 µM (active) and 29.8 µM (active), respectively. In addition, the Potency entry in test [2] and in test [3] was “inactive” each time.
As for `Cc1ccc(Cl)c(Nc2ccccc2C(=O)O)c1Cl`, the Potency result in test [5], in test [2] and in [3] was “inactive” in each case.
Consider `CCOC(=O)/C=C/C(=O)OCC`, for which the Potency result in test [4], in test [9], in test [2] and in [3] was “inactive” throughout.
As for `C=CC(=O)OCC1CC2CC1C1CCC(COC(=O)C=C)C21` (centres undefined), the Potency is 24.3 µM (active) in test [9] and 19.3 µM (active) in [5].
With `COc1ccccc1NC(=O)c1cc2ccccc2cc1O`, the Potency in [4] was 43.3 µM (active); in test [9] it was 48.6 µM (active); in test [5] it was 30.6 µM (active); in [2], 13.8 µM (active). The result in test [6] and in test [7] was inactive. Also, the Potency entry in test [3] is “inactive”.
Regarding `Cc1cc(O)ccc1O`, the Potency entry in test [4], in test [9], in [5], in test [2] and in [3] was “inactive” each time.
As to `O=[N+]([O-])c1cc(C2CCCCC2)c(O)c([N+](=O)[O-])c1`, the Potency in test [4] is 17.2 µM (active); in test [9], 21.6 µM (active); in test [5], 19.3 µM (active); in [10], 5.48 µM (active); in test [3], 30.5 µM (active); in test [8], 12.2 µM (active). The call in [7] was inactive.
With `CCCCCCCCOc1ccc(C(=O)O)cc1`, the Potency entry in [4], in [9], in test [5], in [2] and in [3] was “inactive” throughout.
For the molecule `CN(C(=O)CN(CCO)CC(=O)N(C)C(C)(C)Cc1ccccc1)C(C)(C)Cc1ccccc1`, the Potency result in [1] and in test [3] was “inactive” throughout.
On to `COC(=O)CS`, for which the Potency result in test [1] and in [3] was “inactive” throughout.
`CCC(=O)C1CC(C(C)C)CC=C1C` (centres undefined): the Potency entry in test [4], in test [9], in test [5], in test [2], in test [10] and in test [3] was “inactive” each time. The Potency result in test [8] was “inactive”. The result in test [6] and in [7] was inactive.
In the case of `O=C(CCc1ccc(O)cc1)c1c(O)cc(O)cc1O`, the Potency in [9] was 62.5 µM (active). In addition, the Potency result in [3] and in [8] was “inactive” throughout.
Consider `O=c1cc(-c2ccccc2)oc2cc(O)cc(O)c12`, for which the values for the Potency in [4], in [9] and in [5] were 54.5 µM (active), 48.6 µM (active) and 24.3 µM (active), respectively. Further, the Potency entry in [2], in [3] and in [8] was “inactive” in each case. In addition, the molecule was classed as inactive in test [7].
On to `Cc1cc2c(OCC(CNC(C)(C)C)OC(=O)c3ccccc3)cccc2[nH]1` (centres undefined), for which the Potency entry in test [1], in test [2] and in [3] was “inactive” in each case.
On to `OC(CCN1CCCC1)(c1ccccc1)C1CCCCC1` (centres undefined), for which the Potency in test [4] was 11.4 µM (active). Moreover, the Potency result in test [10], in test [3] and in test [8] was “inactive” each time. Also, the outcome in [6] and in test [7] was inactive.
As to `C/C=C(/C(=C/C)c1ccc(O)cc1)c1ccc(O)cc1`, the Potency entry in test [4] and in [3] was “inactive” each time.
Consider `CC(=O)N/N=C/c1ccc([N+](=O)[O-])o1`, for which the Potency in [4] was 11.9 µM (active); in test [9] it was 10.6 µM (active); in [5], 18.8 µM (active). Further, the Potency result in test [2] and in test [3] was “inactive” in each case.
Take `CCC1(CO)COCOC1`: the Potency entry in test [1], in test [2] and in test [3] was “inactive” in each case.
In the case of `CN1CCCN=C1COC(=O)C(O)(c1ccccc1)C1CCCCC1` (centres undefined), the Potency entry in test [1] and in test [3] was “inactive” each time.
As for `Brc1cc2ccccc2c2ccccc12`, the Potency entry in test [1], in [2] and in test [3] was “inactive” throughout.
Consider `C[C@]12CC[C@@H]3c4ccc(O)cc4CC[C@H]3[C@@H]1CC[C@@H]2OC(=O)CCC1CCCC1`, for which the Potency in test [4] was 11.9 µM (active); in test [9] it was 24.3 µM (active); in test [5], 11.9 µM (active). For the same molecule, the Potency result in [2] and in test [3] was “inactive” in each case.
As for `O=C(Cn1ccnc1[N+](=O)[O-])NCCO`, the Potency result in [4], in [9], in test [5], in test [2], in test [10] and in [3] was “inactive” each time. The Potency entry in test [8] is “inactive”. Moreover, the molecule was called inactive in test [6] and in test [7].
As for `CC(=O)NC1(c2cccc(F)c2)CCN(CC[C@@]2(c3ccc(Cl)c(Cl)c3)CN(c3ccccc3)C(=O)CO2)CC1`, the Potency was 43.4 µM (active) in [4], 54.6 µM (active) in test [9], 48.7 µM (active) in test [5] and 39 µM (active) in [2]. Further, the Potency result in test [3] is “inactive”.

The values above are taken from PubChem BioAssay (Tox21).
